From PubChem
Compounds with a hit are over-represented: about 2.8% of the library has one in this group of screens.
POLB inh: blocks human DNA polymerase beta activity; Pol beta primer extension/strand displacement, fluorescence kinetic; Potency, µM (highest dose often 114 µM), inactives show top-dose activity change, negative = inhibition, hits mostly inhibitors; 340,000 tested, 1.3% active; AID 485314; note: potency is the fitted concentration of half-maximal effect; % is set by controls: 0 for no effect and ±100 for the full control effect
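Kinetic readout of DNA synthesis with strand displacement by Pol beta. Compound and 10 nM enzyme sit 15 min at room temperature; 50 nM substrate starts the reaction, read immediately and at 10 min.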
PI5P4Ka inh: blocks human PI5P4K alpha kinase activity; P48426; PI5P4Kalpha enzyme, ADP-Glo luminescence, 60 min; active compounds read low; max response, %; 330,000 tested, 1.2% active; active = max response of -50% or lower; inconclusive = between -30% and -50%; inactive = -30% or higher; note: value at the top dose of about 77 µM; % is set by controls: 0 for no effect and ±100 for the full control effect
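Compounds were pin-transferred onto PI5P4Kalpha and substrate in HEPES pH 7.4 buffer with EGTA, CHAPS and 5% DMSO. ATP (5 microM final) started the reaction, which ran 60 minutes at room temperature before ADP-Glo detection.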
WRN inhibitor: inhibitors of human WRN helicase. Q14191. WRN helicase unwinding, fluorescent forked duplex, kinetic. Potency, µM (titrated, usually from 114 µM), without a hit: top-dose activity change, negative = inhibition, actives largely listed as inhibitors. 360,000 tested, 0.46% active. AID 651768; note: potency is the fitted concentration of half-maximal effect; % is set by controls: 0 for no effect and ±100 for the full control effect; nearly all actives have a fitted effect of over 55% in size
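WRN at 20 nM final preincubated with compound 15 min at room temperature; reaction started with 100 nM fluorophore/quencher forked duplex oligonucleotide and 2 mM ATP final. Unwinding followed kinetically by red fluorescence (ex 525, em 598 nm).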
Pol kappa inh: DNA polymerase kappa (human) inhibition; Q9UBT6; purified Pol kappa, fluorescent DNA synthesis assay, 10 min; Potency, µM (doses to about 107 µM), for the others: at the highest dose activity, negative = inhibition, actives largely listed as inhibitors; 400,000 tested, 0.53% active; AID 588579; note: potency is the fitted concentration of half-maximal effect; % is set by controls: 0 for no effect and ±100 for the full control effect
Target sequence (Q9UBT6 whole entry, looked up): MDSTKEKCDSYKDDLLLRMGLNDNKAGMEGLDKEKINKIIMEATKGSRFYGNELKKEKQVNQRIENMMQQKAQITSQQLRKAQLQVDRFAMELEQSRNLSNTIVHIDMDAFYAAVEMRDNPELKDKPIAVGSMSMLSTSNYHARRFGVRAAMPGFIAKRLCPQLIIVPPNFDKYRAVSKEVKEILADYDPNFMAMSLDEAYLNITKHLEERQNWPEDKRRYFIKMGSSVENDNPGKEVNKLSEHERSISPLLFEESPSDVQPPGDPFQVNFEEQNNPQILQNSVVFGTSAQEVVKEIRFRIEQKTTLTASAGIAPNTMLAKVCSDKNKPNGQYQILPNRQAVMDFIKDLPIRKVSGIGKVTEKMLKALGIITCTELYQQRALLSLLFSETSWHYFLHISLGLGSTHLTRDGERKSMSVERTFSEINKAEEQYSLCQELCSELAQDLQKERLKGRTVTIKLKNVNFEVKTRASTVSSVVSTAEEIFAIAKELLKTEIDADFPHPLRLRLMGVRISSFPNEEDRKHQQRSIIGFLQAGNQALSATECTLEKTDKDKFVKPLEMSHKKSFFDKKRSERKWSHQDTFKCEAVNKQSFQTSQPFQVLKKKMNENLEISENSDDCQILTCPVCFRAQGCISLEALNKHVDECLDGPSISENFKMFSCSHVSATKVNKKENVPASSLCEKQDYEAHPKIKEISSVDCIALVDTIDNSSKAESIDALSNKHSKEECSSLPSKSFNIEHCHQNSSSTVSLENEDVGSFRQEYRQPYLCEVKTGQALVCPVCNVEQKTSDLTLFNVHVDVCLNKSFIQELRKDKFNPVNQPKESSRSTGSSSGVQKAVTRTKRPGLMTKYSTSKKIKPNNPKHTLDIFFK
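Readout: fluorescence, taken kinetically at 0 and 10 min. Conditions: 10 nM Pol kappa, 15 min RT compound preincubation, 50 nM substrate final. Controls: enzyme-free buffer wells.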
Pol iota inh: blocks human DNA polymerase iota activity. Q9UNA4. Pol iota fluorescent replication assay, 10 min. Potency, µM (highest dose often 115 µM), inactives show top-dose activity, negative = inhibition, hits mostly inhibitors. 390,000 tested, 1% active. AID 588590; note: potency is the fitted concentration of half-maximal effect
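Fluorescent replication assay read twice, at 0 min and 10 min after adding 50 nM (final) substrate. Enzyme (10 nM) and compounds were first incubated 15 min at room temperature; enzyme-free buffer wells were negative controls.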
POLH inh: inhibitors of human DNA polymerase eta; Q9Y253; recombinant Pol eta, fluorescent DNA replication assay; Potency, µM (top dose mostly 114 µM), for inactives: top-dose activity change, negative = inhibition, usual class: inhibitors; 390,000 tested, 1.2% active; AID 588591; note: potency is the fitted concentration of half-maximal effect; % is set by controls: 0 for no effect and ±100 for the full control effect
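Pol eta (10 nM) was preincubated with compounds for 15 min at room temperature, after which fluorescent replication substrate (50 nM final) was added to start the reaction. Fluorescence was read kinetically at 0 and 10 min.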
* = called active by the depositor; u = inconclusive; x = not tested or not shown; ! = repeats disagree; [ ] = another dose, or the depositor's remark. Unless noted, calls come from the whole dose curve; as a rule, active = well fitted curve in the direction sought with a large enough effect; inconclusive = small, poorly fitted or top-dose-only effect, or another doubt; inactive = no such curve, though single readings can be large; an effect the other way counts as inactive or inconclusive.

SMILES	POLB inh	PI5P4Ka inh	WRN inhibitor	Pol kappa inh	Pol iota inh	POLH inh
Cc1cc(N2C(=O)C3C4C=CC(C4)C3C2=O)ccc1NC(=O)c1cccs1 (stereo not drawn)	32µM*	u	-19%	-30%	u	u
CSC1=C(C#N)C2(CCCC2)C(C#N)=C(N)N1	8%	x	x	x	x	x
COCCOC(=O)C1=C(C)NC2(O)c3ccccc3C(=O)C12O (stereo not drawn)	-1%	6	-1%	4%[60.1 µM]	32µM*	-2%
Nc1nc(Nc2cccc(F)c2)nc(NCCO)c1[N+](=O)[O-]	u	-63*	u	-32%	52%	-19%
Clc1ccc(-c2nc(-c3ccccn3)no2)cc1Cl	30%	x	-5%	-1%	27%	-9%
O=S(=O)(c1ccc(Cl)cc1)c1nc(-c2cccc(Br)c2)oc1NCc1ccccc1	-27%	x	x	11%	-8%	-14%
COc1ccc(Nc2cc(C)c3cc(NC(=O)c4cc(OC)cc(OC)c4)ccc3n2)cc1	0%	x	x	-12%	12%	-23%
Cc1cc(C)cc(-n2c(C)cc(C(=O)C(=O)Nc3nnc(C)s3)c2C)c1	-18%	x	x	-20%	-5%	-5%
COc1ccc(C(=O)COC(=O)c2cccnc2Cl)c(OC)c1	13µM*	-75*	-10%[57.1 µM]	u	40µM*	50µM*
COC(=O)c1ccc(NC(=O)CCc2c(C)nn(-c3ccc(N4CCOCC4)nn3)c2C)cc1	-18%	x	x	0%	-9%	-7%
CC(=O)c1ccc(NC(=O)Cn2c3ncccc3c(=O)n2-c2ccc(C)cc2)cc1	16%	x	x	-14%	-13%	-15%
CC(Oc1ccccc1)C(=O)N[C@@H]1C(=O)N2C(C(=O)O)C(C)(C)S[C@H]12 (stereo partly drawn)	x	x	x	-20%	19%	x
COc1cc(-c2cnc3c(NC=O)cc(-c4ccsc4)cn23)cc(OC)c1OC	x	-24	u	x	x	x
CCOC(=O)C1=C(COc2ccccc2)NC(=O)NC1c1cccc([N+](=O)[O-])c1 (stereo not drawn)	3%	8	-13%[11.6 µM]	-5%	40µM*	6%
Cc1ccc(NC(=O)C(C)OC(=O)c2ccc(NS(=O)(=O)c3ccc(F)c(F)c3)cc2)cc1 (stereo not drawn)	14%	-3	-5%	-22%	4%	-9%
CC1=C(C#N)C(C)(C)C(C#N)=C(C)N1	x	2	-8%	x	x	-1%
O=C(O)c1cc(-c2ccc(/C=c3\sc4nc5ccc(Br)cc5n4c3=O)o2)ccc1Cl	1.6µM*	x	x	x	x	x
COc1ccc(Cl)cc1NC(=S)NNC(=O)C1(C)CC1(Cl)Cl (stereo not drawn)	6%	-52*	-2%	-2%	-1%	-4%
O=C1c2c(O)cc(O)cc2O[C@H](c2ccc(O)c(O)c2)[C@@H]1O	3.5µM*	x	x	x	x	x
O=C(O)c1cc(-c2ccco2)nc2ccccc12	18µM*	-28	u	28µM*	13µM*	7.1µM*
c1ccc(-c2nnc(-c3ccco3)o2)cc1	-1%	0	3%	-4%	2%	-15%
O=C(CNC(=O)N1CC(=O)Nc2ccccc21)Nc1ccc(Cl)cc1Cl	x	4	12%	x	x	-6%
COc1cc(/C=C2\CC/C(=C\c3ccc(OCCO)c(OC)c3)C2=O)ccc1OCCO	2.5µM*	1	-21%[57.1 µM]	-36%	7.1µM*	u
COc1ccc2c(c1)C(c1ccccc1OC)CC(=O)O2 (stereo not drawn)	x	x	x	40µM*	x	x
COc1ccc(N2CC(NC(=O)COc3ccc(F)cc3)CC2=O)cc1OC (stereo not drawn)	0%	x	x	-9%[60.1 µM]	43%	x
SMILES	POLB inh	PI5P4Ka inh	WRN inhibitor	Pol kappa inh	Pol iota inh	POLH inh
Cc1ccc(NC(=O)CSc2ncc(S(=O)(=O)c3ccc(C(C)C)cc3)c(=O)[nH]2)cc1C	20µM*	x	x	-13%	u	u
O=C(O)C1Nc2c(Cl)cc(Cl)cc2C2C=CCC12 (stereo not drawn)	u	-99*	10µM*	8.9µM*	4µM*	2.8µM*
Cc1ccc(C(=O)NCc2ccco2)cc1S(=O)(=O)N1CCCCC1	40µM*	x	-23%[57.1 µM]	u	u	u
CCN(CC)C(=O)c1ccc(COc2ccc(Cl)c(C)c2)o1	89µM*	12	-4%[57.1 µM]	0%	27%	-22%
O=C(O)C1=CC(c2ccc(Br)cc2)n2ncnc2N1 (stereo not drawn)	22%	x	x	9%	-6%	-15%
C#CCOCCOCCOCCNc1nc(N2CCN(C(=O)[C@H](CCCCN)n3cc(CN)nn3)CC2)nc(N2CCN(C(=O)[C@H](CCCCN)n3cc([C@@H](N)CC(N)=O)nn3)CC2)n1	x	-11	-14%	9%	8.9µM*	-8%
COc1cc2c(NC3CCN(C)CC3)nc(N3CCCCC3)nc2cc1OCCCN(C)C	x	x	x	u	40µM*	x
COc1cccc(N2CCN(C(=O)c3ccc(CS(=O)c4cccc(Cl)c4)o3)CC2)c1 (stereo not drawn)	-8%	x	x	-13%	21%	-22%
N=C1/C(=C\c2ccc(SCc3ccccc3)o2)C(=O)N=C2SC=NN12	u	-21	-13%	-20%	13%	-7%
COc1cc2c(cc1OC)C(COc1cc(C)cc(C)c1)N(C(=O)c1ccc(S(=O)(=O)N3CCCC3)cc1)CC2 (stereo not drawn)	24%	x	x	-8%[60.1 µM]	14%	-11%
Cc1ccc(NC(=O)CSc2nc(NS(=O)(=O)c3ccc(C)cc3)cc(=O)[nH]2)cc1	28µM*	x	-6%	-15%	1%	-12%
Cc1nc2c(c(=O)n1Cc1ccccc1Cl)c1nc3ccccc3nc1n2Cc1ccco1	20µM*	x	x	x	x	x
COc1cc(Cl)c(C)cc1NC(=O)c1cnn(-c2ccc(C)cc2)c1-n1cccc1	6%	x	x	-25%	21%	5%
O=C(OC1CCOC1=O)c1ccccc1C(=O)c1ccc(Cl)c([N+](=O)[O-])c1 (stereo not drawn)	x	-6	-6%	-37%	40µM*	50µM*
COc1cc(/C=C(\C#N)c2[nH]nc(N)c2C#N)cc(OC)c1O	u	-64*	u	-20%	u	u
O=C(O)CN1C(=O)C=CC1=O	x	-15	-13%	x	x	u
COc1cccc(/C=C/C(=O)OCC(=O)NCCC2=CCCCC2)c1	5%	-65*	-16%	-27%	5%	4%
O=S(=O)(Nc1cccc(CO)c1)c1cccs1	-2%	1	6%	-5%	24%	-17%
